# KDM5B inh: KDM5B demethylase inhibition; Q9UGL1; KDM5B demethylase, FDH-coupled NADH fluorescence (FDH is formaldehyde dehydrogenase); Potency, µM (doses to about 57.7 µM), most hits filed as inhibitors; 220,000 tested, 2.6% active; AID 1347165; active means well fitted inhibition curve with a large enough effect; further: nearly all actives have a fitted effect of over 70% in size
# Target sequence (Q9UGL1 whole entry, looked up): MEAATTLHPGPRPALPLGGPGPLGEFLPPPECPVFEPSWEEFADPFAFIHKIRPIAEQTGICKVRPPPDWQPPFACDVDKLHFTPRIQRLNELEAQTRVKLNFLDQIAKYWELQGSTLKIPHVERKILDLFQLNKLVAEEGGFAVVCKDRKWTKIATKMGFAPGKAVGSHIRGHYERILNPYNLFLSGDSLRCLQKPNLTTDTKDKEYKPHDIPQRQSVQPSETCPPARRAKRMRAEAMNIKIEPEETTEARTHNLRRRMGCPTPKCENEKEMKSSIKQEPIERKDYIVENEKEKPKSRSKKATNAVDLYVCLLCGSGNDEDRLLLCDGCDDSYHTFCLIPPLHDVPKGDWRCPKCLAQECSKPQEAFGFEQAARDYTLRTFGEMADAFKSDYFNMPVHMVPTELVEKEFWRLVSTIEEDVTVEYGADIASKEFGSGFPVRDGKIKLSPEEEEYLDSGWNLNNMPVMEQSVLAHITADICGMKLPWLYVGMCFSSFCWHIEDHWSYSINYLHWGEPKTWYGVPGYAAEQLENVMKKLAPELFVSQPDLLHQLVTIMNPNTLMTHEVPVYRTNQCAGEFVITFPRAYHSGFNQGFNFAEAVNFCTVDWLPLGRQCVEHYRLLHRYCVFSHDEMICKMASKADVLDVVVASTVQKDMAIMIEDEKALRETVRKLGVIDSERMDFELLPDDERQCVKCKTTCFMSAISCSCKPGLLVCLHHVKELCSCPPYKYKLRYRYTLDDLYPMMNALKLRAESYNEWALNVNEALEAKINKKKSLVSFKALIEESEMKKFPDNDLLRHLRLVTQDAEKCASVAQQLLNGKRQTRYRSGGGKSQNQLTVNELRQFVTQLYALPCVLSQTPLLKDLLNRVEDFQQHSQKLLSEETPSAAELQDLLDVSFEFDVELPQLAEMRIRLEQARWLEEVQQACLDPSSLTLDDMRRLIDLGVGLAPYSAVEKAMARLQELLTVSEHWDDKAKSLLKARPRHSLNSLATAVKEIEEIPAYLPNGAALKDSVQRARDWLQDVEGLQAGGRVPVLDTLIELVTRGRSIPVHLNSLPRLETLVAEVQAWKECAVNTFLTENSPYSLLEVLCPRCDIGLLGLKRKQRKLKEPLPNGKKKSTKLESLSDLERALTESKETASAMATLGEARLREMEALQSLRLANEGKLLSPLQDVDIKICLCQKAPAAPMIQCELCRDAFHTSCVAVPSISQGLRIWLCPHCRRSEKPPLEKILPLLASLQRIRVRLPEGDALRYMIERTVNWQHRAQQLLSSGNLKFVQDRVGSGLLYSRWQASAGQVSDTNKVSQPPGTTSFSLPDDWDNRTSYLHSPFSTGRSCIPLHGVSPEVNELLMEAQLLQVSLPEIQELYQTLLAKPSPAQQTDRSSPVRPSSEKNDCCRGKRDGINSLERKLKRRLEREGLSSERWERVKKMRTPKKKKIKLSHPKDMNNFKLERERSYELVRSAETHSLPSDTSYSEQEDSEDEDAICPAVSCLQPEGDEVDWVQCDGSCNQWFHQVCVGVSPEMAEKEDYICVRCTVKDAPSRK
#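 Here, H3K4me3 peptide (12.5 µM in substrate mix) is demethylated by KDM5BΔAP, 200 nM final, after 10 min compound exposure. Formaldehyde product is coupled through FDH (0.25 U/mL in mix) to NADH fluorescence; 30-min ΔRFU feeds dose-response curves.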
# Hits are given with their value; 0 = inactive; ! = a repeat was not active. The full list was thinned out, with hits kept by preference.
SMILES,KDM5B inh
Cc1c(C(=O)OCCOc2c(Cl)cc(Cl)cc2Cl)sc(=S)n1C,0
Cc1ccc(C)c(NC(=O)Cn2ccn(-c3cccc(Cl)c3)c(=O)c2=O)c1,0
CCC(CC)C(=O)N1CCCN(S(C)(=O)=O)c2ccccc21,0
CCc1noc(-c2ccn3c(CNC(=O)c4ccccc4C)nnc3c2)n1,0
Cn1cccc1CN1CCC2CC(=O)NCCC2C1 (stereo not given),100µM
COc1ccc(N2CC3CCC(C2)N3C(=O)c2ccc3c(c2)OCO3)cc1,0
Ic1cccc(-c2nc(-c3ccccc3)no2)c1,0
c1ccc(Nc2cc3c(cn2)CN(Cc2ccn[nH]2)CCN3)cc1,0
Cc1cccc(-c2noc([C@@H]3Cc4nc[nH]c4CN3C(=O)C3CCCCC3)n2)c1,0
Cn1cc(C(=O)N2CC(Oc3ccc(-c4nc(-c5ccccc5)no4)cc3)C2)cn1,0
CC(C(=O)Nc1ccc2[nH]c(=O)[nH]c2c1)N(C)Cc1ccccc1N1CCCCC1 (stereo not given),0
COc1ccc(C2CC(=O)Nc3nc(C)[nH]c(=O)c32)cc1OC (stereo not given),0
O=C(Nc1ccccc1)N1CCN(c2cc(=O)n3nc(-c4ccco4)sc3n2)CC1,0
O=C(COc1ccccc1F)Nc1nc(-c2ccc(S(=O)(=O)N3CCOCC3)cc2)cs1,0
CCn1cc(-c2cc3c(cn2)CN(Cc2ccncc2)CCN3)cn1,32µM
COC(=O)[C@@H]1Cc2c([nH]c3ccccc23)[C@H]2C[C@@H](NCCN(C)C)C[C@@H](c3ccc(F)cc3)N21,25.1µM
O=c1n(-c2ccc(C(F)(F)F)cc2)nc2n1CCN([S+](=O)([O-])c1ccccc1)C2,0
Cc1ccc(-c2ccc3nnc(CNC(=O)CCC4CCCC4)n3n2)cc1,28.2µM
COc1ccc(C(C)=O)cc1CSCc1coc(-c2ccc(Cl)cc2)n1,0
Cc1ccc(-c2cc3c(=O)n(CCNC(=O)Cc4ccsc4)ccn3n2)c(C)c1,0
CN1CCC(Cn2ccc3c(N4CCOCC4)nc(-c4cccc5[nH]ccc45)cc32)CC1,7.94µM
OC[C@@H]1CNC[C@H]1C1CCN(Cc2ccc(Cl)c(F)c2)CC1,0
CN1CCN(c2cc(=O)c3ccnc(-c4cccc(F)c4)c3o2)CC1,35µM
CCOC(=O)c1cc(NC(=O)c2ccc(Cl)c(Cl)c2)ccc1N1CCOCC1,0
COCC(C)Nc1ncnc2c1c(-c1ccccc1)cn2-c1cccc(C(F)(F)F)c1 (stereo not given),0
SMILES,KDM5B inh
COc1ncccc1-c1nccc2c(=O)cc(N(C)C3CCOCC3)oc12,0
COc1ccc(CN2CCC3(CC(=O)Nc4ccccc4N3)C2)cc1 (stereo not given),0
CC1CN(CCCCN)CC(C)O1 (stereo not given),0
CCc1noc(-c2ccn3c(CNC(=O)CCc4cccc(OC)c4)nnc3c2)n1,28µM
Cc1ccc(CN2CCC(CNC(=O)Nc3ccc(Cl)cc3)C2)cc1 (stereo not given),0
Cn1cnc2c1c(=O)n(CCCSc1nnc(-c3ccccc3)o1)c(=O)n2C,0
N#Cc1ccccc1N1CCN(C(=O)CCc2nc3ccccc3[nH]2)CC1=O,0
O=C(O)C12CC3CC(C(=O)O)(C1)CC(C(=O)O)(C3)C2,0
N#Cc1ccc(CN2CCC3(CC2)CN(c2ccncn2)CC3CO)cc1 (stereo not given),0
CCOc1ccc(C(=O)NCCn2ccn3nc(-c4ccc(OC)cc4)cc3c2=O)cc1,8.91µM
CC(C)(Oc1nn(Cc2cccc(Cl)c2)c2ccccc12)C(=O)NCC1CCOCC1,0
C[S+](=O)([O-])NC1CCN(c2nc3ncccc3o2)CC1,35µM!
COCC(=O)N1CCCC(c2nn(-c3ccc(OC)cc3)c(=O)[nH]2)C1 (stereo not given),0
Cc1noc2c(NCCN3CCOCC3)cc(-c3ccsc3)nc12,0
O=C(CCc1ccc(F)cc1)Nc1ccccc1-c1ccccc1,0
O=C(Nc1ccccc1F)C1Sc2nnc(-c3ccccc3)n2NC12CCCCC2 (stereo not given),0
Cn1c(=O)c2c(n3ncnc13)NC(=O)CC2c1cccc(F)c1 (stereo not given),0
COCC1CN(C)CC12CCN(Cc1ccc(Cl)c(F)c1)CC2 (stereo not given),0
CCC(C(=O)NCCn1ccn2nc(-c3ccc(OC)cc3)cc2c1=O)c1ccccc1 (stereo not given),20µM
NC1CCOCC1,0
CCC1CCCCN1CCCNC(=O)CCc1cc2cc(OC)ccc2[nH]c1=O (stereo not given),32µM
COc1ccc(Nc2cnc3ccc(-c4ccccc4)nn23)cn1,0
COc1ccccc1-c1nc(-c2nnn3c2COC(c2ccc(Cl)cc2)C3)no1 (stereo not given),14µM
O=C(C1CC12CCCC2)N1CCc2onc(-c3cccc(F)c3)c2C1 (stereo not given),0
Cc1cc(=O)n(CC(=O)Nc2ccccc2C)c(N2CCc3ccccc3C2)n1,0
SMILES,KDM5B inh
Cc1cccn2c3c(c(=O)nc12)C(c1cccc(F)c1)CC(=O)N3 (stereo not given),0
COc1ccc(OC)c(NC(=O)Cn2ccn3nc4c(c3c2=O)CCCCC4)c1,0
O=C1CC(c2noc(-c3nccc4ccccc34)n2)CN1C1CCCCC1 (stereo not given),22µM
CCC(C)(NCc1ccccc1)c1nnnn1-c1ccccc1C (stereo not given),0
Cc1sc(NC(=O)c2nn(C)c(=O)c3ccccc23)nc1-c1ccc(F)cc1,0
Cc1cc(C(=O)N2CCN(S(=O)(=O)c3ccc(F)cc3F)CC2)c(C)n1Cc1ccco1,0
Cc1cc(C(=O)NCC(F)(F)F)c2c(C3CCCN3)noc2n1 (stereo not given),50µM
Cc1ccccc1CNC(=O)CC(C)C,0
CN(C)c1cccc(C(=O)NCC2CCN(c3cc(-c4ccccc4)[nH]n3)CC2)c1,25.1µM
O=c1cc(COc2ccc(-c3ccccc3)cc2Cl)nc2sccn12,0
CCN(CC)CCNC(=O)CNC(=O)c1nn(-c2ccc(OC)cc2)c(=O)c2ccccc12,0
Cc1ccccc1-n1cnnc1SCC(=O)Nc1ccccc1C(=O)NCCc1ccccc1,0
O=C(c1cocn1)N1C[C@@H](COc2ccncc2)[C@H](c2ccccn2)C1,0
O=C(CC[C@H]1NC(=O)c2ccccc2NC1=O)NCCCc1nnc2ccccn12,0
COc1ccc(C2Cn3nnc(-c4noc(-c5cc(F)ccc5Cl)n4)c3CO2)cc1 (stereo not given),0
COc1ccc(NC(=O)c2ncoc2-c2ccc(C)o2)cc1Cl,0
COc1ccc(NC(=O)c2ccc(-c3ccc(S(=O)(=O)N4CCCC4)cc3)cc2)cc1Cl,0
Cc1ccc(CNC(=O)C2CCCC2)cc1,0
CNC(=O)[C@@H]1CN(C(=O)C2(c3ccc(OC)cc3)CC2)C[C@H]1CO,0
Cc1cc(NC(=O)N(Cc2ccc(C)o2)C2CC2)no1,0
Cc1ccc(NC(=O)Cn2c(-c3ccccc3)nc(C)c(CCO)c2=O)cc1Cl,0
O=C(NCc1cccc(F)c1)C1Cn2cccc2C(=O)N1Cc1cccnc1 (stereo not given),0
CC1=C(C(=O)Nc2ccccc2)C(c2ccc(Cl)cc2)N2C(=O)CSC2=N1 (stereo not given),0
CC(=O)Nc1cccc(-c2cnc3n[nH]c(-c4sccc4C)c3n2)c1,0
N#Cc1ccc(NC(=O)Cn2nc3c(N4CCCC4)nc4ccccc4n3c2=O)cc1,0
O=C(C1CC(=O)N(c2n[nH]c3cc(Br)ccc23)C1)N1CCSCC1 (stereo not given),0
O=C(c1n[nH]c2c1CCCCCC2)N1CCC(Cc2nncn2CC2CC2)CC1,0
COc1ncccc1-c1cc(-c2cccnc2)c2cncn2c1,35.5µM
